The record followed here is PubChem BioAssay (EPA / NIEHS).

Records with an inconclusive call do not appear. Activity calls are given as the source filed them. The calls were made as follows: active = hit-call score of the fitted dose curve at least 0.9, where 1 is the maximum; inconclusive = response in the unintended direction; inactive = score below 0.9.

Chain of PGR (gene 5241) (P06401 whole entry, looked up): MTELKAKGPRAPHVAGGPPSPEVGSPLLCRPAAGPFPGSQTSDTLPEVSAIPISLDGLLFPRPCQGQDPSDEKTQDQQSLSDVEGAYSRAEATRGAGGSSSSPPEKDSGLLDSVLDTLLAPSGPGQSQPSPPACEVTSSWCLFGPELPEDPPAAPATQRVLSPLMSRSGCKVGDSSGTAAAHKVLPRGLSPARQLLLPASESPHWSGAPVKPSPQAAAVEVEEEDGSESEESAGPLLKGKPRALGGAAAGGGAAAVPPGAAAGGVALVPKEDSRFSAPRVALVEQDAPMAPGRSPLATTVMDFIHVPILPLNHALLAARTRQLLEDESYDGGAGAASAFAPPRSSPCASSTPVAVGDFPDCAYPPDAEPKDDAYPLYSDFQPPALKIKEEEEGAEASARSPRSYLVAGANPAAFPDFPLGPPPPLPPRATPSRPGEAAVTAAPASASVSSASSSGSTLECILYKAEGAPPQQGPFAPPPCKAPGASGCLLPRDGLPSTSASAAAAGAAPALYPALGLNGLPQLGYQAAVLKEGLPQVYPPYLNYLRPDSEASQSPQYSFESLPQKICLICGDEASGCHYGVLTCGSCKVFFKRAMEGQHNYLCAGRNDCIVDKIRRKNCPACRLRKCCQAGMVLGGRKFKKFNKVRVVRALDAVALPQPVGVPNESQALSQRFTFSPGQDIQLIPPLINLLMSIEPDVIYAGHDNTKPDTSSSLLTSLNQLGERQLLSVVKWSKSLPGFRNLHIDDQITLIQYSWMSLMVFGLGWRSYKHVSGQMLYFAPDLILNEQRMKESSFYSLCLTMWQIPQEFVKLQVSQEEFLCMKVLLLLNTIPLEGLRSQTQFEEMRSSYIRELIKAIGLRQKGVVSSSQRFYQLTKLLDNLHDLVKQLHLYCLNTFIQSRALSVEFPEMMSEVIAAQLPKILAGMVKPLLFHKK

This assay deals with PGR (gene 5241) (UniProt P06401). The assay is described as follows: TOX21_PR_LUC_Followup_Antagonist: Tox21 HEK293 Progesterone Receptor (PR) Antagonism Luciferase Follow-Up Assay (AID 2283938).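 Also: curve fitted upward as signal gain over DMSO baseline despite antagonist label.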 An excerpt:
TOX21_PR_LUC_Followup is a secondary assay for specificity for the TOX21_PR_BLA_Agonist assay. To differentiate true PR agonists from cytotoxic substances, this follow up assay is multiplexed with a cell viability assay.TOX21_PR_LUC_Followup_Antagonist is one of one assay component(s) measured or calculated from the TOX21_PR_LUC_Followup assay. It is designed to make measurements of luciferase induction, a form of inducible reporter, as detected with bioluminescence signals by CellTiter-Glo Luciferase-coupled ATP quantitation technologyData from the assay component TOX21_PR_LUC_Followup_Antagonist was analyzed into 1 assay endpoint. This assay endpoint, TOX21_PR_LUC_Followup_Antagonist, was analyzed in the positive analysis fitting direction relative to DMSO as the negative control and baseline of activity. Using a type of inducible reporter, gain-of-signal activity can be used to understand changes in the reporter gene as they relate to the gene NR3C3. Furthermore, this assay endpoint can be referred to as a primary readout, because the performed assay has only produced 1 assay endpoint. To generalize the intended target to other relatable targets, this assay endpoint is annotated to the nuclear receptor target family, where the subfamily is steroidal.
Quality Control Precautions: Maintain cells below 85-90% confluence in culture medium. For assay purpose, the cells should be cultured in assay medium with 10% charcoal stripped FBS for 5 days with alternate day medium changed to fresh medium. Especially while in assay culture, the cells should not reach more than 85% confluence as they would become harder to detach if they reach over confluence.Assay Protocol: HEK293-PR-A-luc cells were dispensed at 3,000 cells/5 uL/well of culture medium into white wall/solid-bottom 1536-well plates using a Multidrop Combi (ThermoFisher Scientific, Waltham, MA) dispenser. After the assay plates were incubated at 37C and […] for 5 h, 23 nL of compounds dissolved in DMSO, positive controls or DMSO only was transferred to the assay plate by a Pintool station (Kalypsys, San Diego, CA). The plates were incubated at 37C and […] for 16 h. Then 4 uL of ONE-Glo reagent (Promega, Madison, WI) was added to each plate using a BioRAPTR Flying Reagent Dispenser (FRD) workstation (Beckman Coulter, Indianapolis, IN, USA) and luminescence was quantified on a ViewLux (PerkinElmer, Shelton, CT) plate reader after 30 min incubation at room temperature.
As to `COc1ccc2c(c1OC)CN1CCc3cc4c(cc3C1C2)OCO4` (configuration not stated), the AC50 is 11.5 µM (active).

For the molecule `C[C@]12CC[C@H]3[C@@H](CCC4=CC(=O)CC[C@@H]43)[C@@H]1CC[C@@H]2O`, the outcome was inactive.

As for `C[C@]12Cc3cn[nH]c3C[C@@H]1CC[C@@H]1[C@@H]2CC[C@@]2(C)[C@H]1CC[C@]2(C)O`, the call was inactive.

With `CC(=O)O[C@H]1CC[C@@]2(C)C(=CC[C@@H]3[C@@H]2CC[C@]2(C)C(=O)CC[C@@H]32)C1`, the molecule was classed as inactive.

On to `CC[C@H]1C[C@H]2[C@@H]3CCC4=CC(=O)CC[C@@H]4[C@H]3CC[C@]2(C)[C@H]1O`, for which the molecule was classed as inactive.

In the case of `C[C@]12C/C(=C/O)C(=O)C[C@@H]1CC[C@@H]1[C@@H]2CC[C@@]2(C)[C@H]1CC[C@]2(C)O`, the outcome was inactive.

For the molecule `C=CC[C@]1(O)CC[C@H]2[C@@H]3CCC4=CC(=O)CCC4=C3C=C[C@@]21C`, the outcome was inactive.

On to `CC1COC2(c3ccccc3Cl)c3cc(Cl)ccc3NC(=O)CN12` (configuration not stated), for which the outcome was inactive.

As for `C[C@]12C=CC(=O)C=C1CC[C@@H]1[C@@H]2CC[C@@]2(C)[C@H]1CC[C@]2(C)O`, the molecule was classed as inactive.

Consider `CCC(=O)O[C@@H]1C=C2CCC3C(CCC4(C)C3CC[C@@H]4OC(=O)CC)C2CC1` (some centres not stated), for which the outcome was inactive.

Consider `CCOP(=S)(OCC)Oc1cc(Cl)c(Br)cc1Cl`, for which the AC50 is 5.76 µM (active).

For `C[C@]12CC[C@H]3[C@@H](CCC4=CC(=O)CC[C@@H]43)[C@@H]1CC[C@@H]2OC(=O)CCc1ccccc1`, the molecule was classed as inactive.

Regarding `C[C@]12Cc3nonc3C[C@@H]1CC[C@@H]1[C@@H]2CC[C@@]2(C)[C@H]1CC[C@]2(C)O`, the outcome was inactive.

As to `O=C1CN=C(c2ccccc2)c2cc(Cl)ccc2N1CC1CC1`, the call was inactive.

For the molecule `CCC1COC(Cn2cncn2)(c2ccc(Cl)cc2Cl)O1` (configuration not stated), the half-maximal activity concentration (AC50) was 36.3 µM (active).

As for `C[C@]12CCC(=O)C(O)=C1CC[C@@H]1[C@@H]2CC[C@]2(C)C(=O)CC[C@@H]12`, the result was inactive.

As to `C[C@]12CC[C@H]3[C@@H](CCC4=CC(=O)CC[C@@H]43)[C@@H]1CC[C@@H]2OC(=O)CCC1CCCCC1`, the call was inactive.

As to `C[C@]12CC[C@H]3[C@@H](CCC4=CC(=O)CC[C@@H]43)[C@@H]1CC[C@@H]2OC(=O)CCc1ccco1`, the molecule was classed as inactive.

Regarding `CC[C@]1(O)CC[C@H]2[C@@H]3CCC4=CCCC[C@@H]4[C@H]3CC[C@@]21C`, the call was inactive.

Take `C#C[C@]1(O)CC[C@H]2[C@@H]3CCC4=CC(=O)CCC4=C3C=C[C@@]21CC`: the result was inactive.

With `C[C@H]1CCC[C@H](O)CCCCCc2cc(O)cc(O)c2C(=O)O1`, the AC50 was 10.1 µM (active).

For the molecule `N#Cc1cc(I)c(O)c(I)c1`, the half-maximal activity concentration (AC50) was 29.9 µM (active).

With `CCOC(=O)C1(c2ccccc2)CCN(CCC(C#N)(c2ccccc2)c2ccccc2)CC1`, the molecule was classed as inactive.

For the molecule `Nc1ccc(Cl)cc1C(=O)c1ccccc1F`, the call was inactive.

`O=[N+]([O-])c1ccc2ccc3cccc4ccc1c2c34`: the AC50 was 13 µM (active).

In the case of `C=C1C[C@@H]2[C@H](CC[C@]3(C)C(=O)CC[C@@H]23)[C@@]2(C)C=CC(=O)C=C12`, the outcome was inactive.

Consider `C[C@]1(O)CC[C@H]2[C@@H]3CCC4=CC(=O)CC[C@]4(C)[C@@]3(F)[C@@H](O)C[C@@]21C`, for which the molecule was classed as inactive.

As for `CC(C)(c1cc(Cl)c(O)c(Cl)c1)c1cc(Cl)c(O)c(Cl)c1`, the AC50 was 17.2 µM (active).

Take `O=C1C(Cl)C(CCl)CN1c1cccc(C(F)(F)F)c1` (configuration not stated): the call was inactive.

As to `COP(=S)(NC(C)C)Oc1ccc(C)cc1[N+](=O)[O-]` (configuration not stated), the AC50 was 21.2 µM (active).

For `C[C@]12CC[C@H]3[C@@H](CC[C@@]45O[C@@H]4C(O)=C(C#N)C[C@]35C)[C@@H]1CC[C@@H]2O`, the outcome was inactive.

In the case of `O=C(CBr)Nc1ccc(Cl)cc1C(=O)c1ccccc1F`, the result was inactive.
